The text below walks through data of PubChem BioAssay AID372 (MTDP, 2006).

The whole screen tested about 100,000 compounds, of which about 770 (0.77%) were called active. The list comes from a sample in which actives are over-represented; it also holds similar structures and randomly drawn compounds. Values without a mark were called inactive. Cut-off read from the data, not from the text of the source: active = inhibition above about 50%; inactive = the rest.

The experiment addresses Gag-Pol polyprotein (Human immunodeficiency virus type 1 group M subtype B (isolate HXB2)) (UniProt P04585). Put plainly: RNase H inhibition, HIV 1 Gag Pol polyprotein, FRET biochemical assay, screening (AID 372). To be noted: HIV-1 RT RNase H, FRET RNA/DNA substrate fluorescence; at 10 µM; hits give high values.
Turning to `O=C(COc1ccc(Cl)cc1Cl)Nc1ccccc1F`, the inhibition was 27%.

Take `O=Cc1ccc(OCc2ccc([N+](=O)[O-])cc2)cc1`: the inhibition was 16%.

For `Cc1cc(I)ccc1NC(=O)c1ccc(-c2ccccc2[N+](=O)[O-])o1`, the inhibition was 49%.

Regarding `Cc1cc(/C=N/NC(N)=O)c(C)n1-c1cccc(Cl)c1`, the inhibition is 24%.

Take `COc1ccc(NC(=O)C2CC(C)=C(C)CC2C(=O)O)cc1` (centres undefined): the inhibition was 2%.

As for `CCc1c(C#N)c(N)nc(SCC(=O)c2ccc(Cl)c(Cl)c2)c1C#N`, the inhibition was 14%.

In the case of `COC(=O)c1c(NC(=O)c2ccco2)sc(C)c1C`, the inhibition is 15%.

With `O=C(Nc1nnc(CSCc2ccccc2Cl)s1)Nc1ccc(Cl)cc1Cl`, the inhibition is 46%.

Turning to `CC(C)(C)c1nnc(-c2cccc([N+](=O)[O-])c2)o1`, the inhibition is 8%.

`COc1ccc(Cl)cc1S(=O)(=O)Oc1ccc(OCc2ccccc2)cc1`: the inhibition was 53% (active).

On to `CC1=NN(c2ccc(S(N)(=O)=O)cc2)C(=O)/C1=C\c1ccc(-c2ccc(S(N)(=O)=O)cc2)o1`, for which the inhibition was 32%.

Consider `C=CCN1C(=O)/C(=C\c2ccc(-c3ccc(Br)cc3)o2)C(=O)NC1=S`, for which the inhibition was 32%.

For the compound `O=C(Nc1ccc2nn(-c3ccc(F)cc3)nc2c1)c1ccc(Cl)c([N+](=O)[O-])c1`, the inhibition is 52% (active).

For `Cc1cc(C)c2oc(-c3ccc(C)c(NC(=S)NC(=O)c4cccc(F)c4)c3)nc2c1`, the inhibition is 0%.

Consider `O=C1C2C3C=CC(C3)C2C(=O)N1c1cccc2cccnc12` (centres undefined), for which the inhibition is 5%.

`C=CCc1cccc2cc(C(=O)NNC(=O)c3ccc(OC)cc3)c(=O)oc12`: the inhibition is 1%.

`O=S(=O)(Nc1nc2ccccc2s1)c1cccc2cccnc12`: the inhibition is 8%.

Take `O=C(Nc1ccc(NC(=O)c2cccs2)cc1)c1ccccc1`: the inhibition is 5%.

Regarding `Brc1ccccc1OCCCCCn1ccnc1`, the inhibition is 5%.

Take `O=C1C(=O)N(c2nc3ccccc3s2)C(c2ccccc2F)/C1=C(/O)c1ccccc1` (centres undefined): the inhibition is 8%.

`Cc1ccc(C(=O)NCc2ccco2)cc1`: the inhibition is 0%.

Regarding `O=C(Nc1ccc(Cl)c(-c2nc3ccccc3o2)c1)c1cccc(Br)c1`, the inhibition is 1%.

On to `O=C(NNC(=O)c1cccc(O)c1)c1ccc(Br)cc1`, for which the inhibition was 10%.

Regarding `C=CCN1C(=O)/C(=C2\SC(=S)N(Cc3ccccc3)C2=O)c2ccccc21`, the inhibition is 33%.

For `Clc1ccc(-c2nnc3ccc(N4CCOCC4)nn23)cc1`, the inhibition is 9%.

As to `COc1ccc(/C=C2/C(=O)NC(=O)N(Cc3ccco3)C2=O)cc1C`, the inhibition was 12%.

In the case of `Cc1cc(=O)oc2cc3occ(-c4ccccc4)c3cc12`, the inhibition is 57% (active).

For `O=c1[nH]c(-c2ccncc2)nc2ccccc12`, the inhibition is 68% (active).

Consider `COc1ccc(C(=O)Nc2ccc3nn(-c4ccc(C)c(Cl)c4)nc3c2)cc1[N+](=O)[O-]`, for which the inhibition was 53% (active).

Consider `O=[N+]([O-])c1ccc(N/N=C/c2ccc(Cl)c([N+](=O)[O-])c2)cc1`, for which the inhibition was 8%.

In the case of `CN(C)c1ccc(C(=O)N2CCN(c3ccc(F)cc3)CC2)cc1`, the inhibition is 13%.

Turning to `Cc1ccc2[nH]c(=O)c(C(=O)/C=C\c3ccc(Br)cc3)c(-c3ccccc3)c2c1`, the inhibition was 28%.

Turning to `COc1ccccc1-n1c(O)c(C=C2C=Nc3ccccc32)c(=O)[nH]c1=S`, the inhibition was 7%.

Take `O=C(N=Nc1c(O)n(CN2CCCCCC2)c2ccc(Br)cc12)c1cccnc1`: the inhibition was 5%.

Consider `CCOC(=O)c1c(NC(=O)CSc2nccn2C)sc2c1CCCC2`, for which the inhibition was 0%.

As to `CCOc1ccc(-n2sc3c(c2=S)-c2cc(C)ccc2N(Cc2ccccc2)C3(C)C)cc1`, the inhibition is 32%.

With `O=C(Nc1ccc(-c2cc3ccccc3oc2=O)cc1)c1ccc(Cl)c(Cl)c1`, the inhibition was 0%.

As to `O=C(Cn1cc(/C=C2/C(=O)NC(=S)N(c3ccccc3)C2=O)c2ccccc21)Nc1ccccc1`, the inhibition is 53% (active).

Take `CCOc1ccccc1N(CC(=O)Nc1cccc(Br)c1)S(C)(=O)=O`: the inhibition is 16%.

Turning to `O=C1C(=Cc2ccc(Oc3ccc(C(F)(F)F)cc3[N+](=O)[O-])c(Cl)c2)C(=O)c2ccccc21`, the inhibition is 16%.

With `CCOC(=O)c1ccc(Nc2cc(-c3ccccc3)ncn2)cc1`, the inhibition was 18%.

Take `COc1ccc(Cl)cc1C(=O)Nc1cccc(-c2nc3ncccc3o2)c1C`: the inhibition was 3%.

As for `COc1ccc(CNC(=O)C(=O)Nc2ccccc2F)cc1`, the inhibition was 15%.

Take `Brc1ccc(CN2CCN(c3ncccn3)CC2)s1`: the inhibition was 1%.

For the compound `O=C(CSc1nc2ccccc2[nH]1)Nc1cc(Cl)ccc1Cl`, the inhibition was 4%.

Turning to `O=C(Nc1ccc(Br)cc1)C1C2/C=C\CCCCC21` (centres undefined), the inhibition was 9%.

Consider `Oc1ccc(N=Cc2ccc(O)c(O)c2)cc1`, for which the inhibition is 70% (active).

With `N#C/C(=C/c1cccc2ccccc12)c1ccc([N+](=O)[O-])cc1`, the inhibition is 36%.

Take `O=C(CN1CCSCC1)N/N=C/c1ccc(-c2ccccc2)cc1`: the inhibition was 7%.

As for `Cc1sc(NC(=O)c2ccc(Br)o2)c(C#N)c1C`, the inhibition is 4%.

In the case of `Cc1cccc(NC(=O)/C(=C/c2ccc(Br)cc2)NC(=O)c2ccccc2)c1`, the inhibition is 51% (active).

`COc1ccc(/C=C/C(=O)Oc2ccc3c(c2)C(C)=CC(C)(C)N3)cc1`: the inhibition was 16%.

Consider `COc1ccc(C2CC(c3ccc(Cl)cc3)=NN2c2nc(-c3cccc(N4C(=O)c5ccccc5C4=O)c3)cs2)cc1OC` (centres undefined), for which the inhibition was 53% (active).

`Cn1c(SC/C=C/c2ccccc2)nc2sc3c(c2c1=O)CCC3`: the inhibition is 2%.

As for `COc1ccc2oc(=O)c(-c3nnc(Nc4ccccc4C)s3)cc2c1`, the inhibition is 10%.

On to `Cc1ccc(-c2nc(N/N=C/c3ccccc3O)c3ccccc3n2)cc1`, for which the inhibition was 20%.

For the compound `Clc1ccc(COc2cccc(/C=N/n3cnnc3)c2)c(Cl)c1`, the inhibition was 50% (active).

With `CC(=O)Nc1ccc(N2C(=O)/C(=C/c3ccc([N+](=O)[O-])cc3)C=C2c2ccccc2)cc1`, the inhibition is 0%.

In the case of `O=C1/C(=C\c2ccc(O)cc2)SC(=S)N1Cc1ccccc1`, the inhibition is 46%.

Take `O=C1NC(=S)NC(=O)C1=Cc1cccc(OC(=O)c2ccc(Cl)cc2)c1`: the inhibition is 30%.

Regarding `Cc1cc(/C=C(\C#N)C(=O)Nc2ccc(F)cc2)c(C)n1-c1ccc2c(c1)OCO2`, the inhibition was 7%.

As to `O=C(Nc1ccc2oc(-c3ccccc3)nc2c1)c1ccc(-c2ccc([N+](=O)[O-])cc2)o1`, the inhibition is 54% (active).

Consider `C=C(C)C(C)(C#CCN1CCOCC1)OC(C)=O` (centres undefined), for which the inhibition is 56% (active).

Consider `O=C(/C=C/c1ccco1)Nc1ccc(C(=O)Nc2cccc(-c3nc4ccccc4o3)c2)cc1`, for which the inhibition was 55% (active).

`COc1cc(C=O)ccc1OCCCCOc1c(C)cc(C)cc1Br`: the inhibition is 31%.

In the case of `CCOc1ccccc1N(CC(=O)N/N=C(\C)c1cccc(NC(=O)c2ccccc2)c1)S(=O)(=O)c1ccccc1`, the inhibition was 5%.

Consider `Oc1cc(-c2ccccc2)c2c(c1)C1CCCCC1(N1CCOCC1)O2` (centres undefined), for which the inhibition was 0%.

For the compound `CC1=C(C)/C(=N\S(=O)(=O)c2ccc(C)cc2)C=C(N2CCOCC2)C1=O`, the inhibition was 19%.

Regarding `Cc1cccc(-c2nc3cc(NC(=O)Cc4ccccc4)ccc3o2)c1`, the inhibition is 12%.

`CCOC(=O)C1=C(C)N=c2s/c(=C\c3ccc(-c4cc(C)c(C)c([N+](=O)[O-])c4)o3)c(=O)n2C1c1cc(OC)ccc1OC` (centres undefined): the inhibition is 13%.

For `CCOc1cc(/C=C2/C(=O)NN(c3ccc(I)cc3)C2=O)ccc1O`, the inhibition was 11%.

On to `O=C(COc1ccccc1Cl)Nc1cccc(NC(=O)c2cccc(Cl)c2)c1`, for which the inhibition is 38%.

`O=[N+]([O-])c1ccc(NC(=S)Nc2ccccc2)c(O)c1`: the inhibition was 2%.

As to `O=C(/C=C/c1ccccc1)Nc1ccc(-c2nc3cc(NC(=O)/C=C/c4ccccc4)ccc3[nH]2)cc1`, the inhibition was 72% (active).

For the compound `CCOc1ccc(N2C(=O)CSC2=S)cc1`, the inhibition was 0%.

As to `COc1ccc(CC(=O)N/N=C/c2ccc(-c3cc(Cl)ccc3C)o2)cc1`, the inhibition was 74% (active).

For the compound `CC(=O)OCCNc1ccc2noc3c2c1C(=O)c1ccccc1-3`, the inhibition was 0%.

Consider `COc1ccc(C(=O)NC(=S)Nc2ccc3oc(-c4ccccc4Cl)nc3c2)cc1Cl`, for which the inhibition was 53% (active).

Turning to `COCCCNc1ccc2c3c(nc(=O)n2C)-c2ccccc2C(=O)c13`, the inhibition was 50% (active).

Regarding `Cc1ccc(C(=O)Nc2ccc(I)cc2)o1`, the inhibition was 0%.

`O=C1NC(=Nc2cccc(Cl)c2Cl)S/C1=C\c1ccccc1`: the inhibition is 12%.

As to `CC(C)(C)NC(=O)C(=O)N/N=C/c1cccc2ccccc12`, the inhibition is 10%.

For `O=c1[nH]c(=O)n(-c2ccccc2Cl)c(O)c1C=C1C=CC=N1`, the inhibition is 0%.

`O=C(/C=C/c1ccc(Cl)cc1)Nc1ccc(-c2nc3ccccc3o2)cc1`: the inhibition was 52% (active).

Turning to `CCCC1=C(C(=O)OCC)C(c2ccc(Cl)cc2Cl)NC(=O)N1` (centres undefined), the inhibition was 4%.

For `Cc1ccc2oc(-c3ccc(NC(=O)c4ccc(C)c([N+](=O)[O-])c4)cc3)nc2c1`, the inhibition is 0%.

Regarding `CN1C(=O)S/C(=C/c2ccc(Sc3ccccc3)o2)C1=O`, the inhibition was 52% (active).

Regarding `O=C(Nc1nccs1)c1ccc(N2C(=O)c3ccc([N+](=O)[O-])cc3C2=O)cc1`, the inhibition was 31%.

Consider `O=C1N=c2ccc(Br)cc2=C1c1sc(=S)n(-c2ccc(Br)cc2)c1O`, for which the inhibition was 15%.

As usually defined, the inhibition is the drop in the measured response relative to a control, in per cent.
